Laboratory results published in ChEMBL document CHEMBL3988442, “University of Dundee, Small-Polar-MMV Screening Library” (2021).
For some assays here: Entries with a potency or affinity are not part of this list.

Key:
Set-up in all cases: scale not given: direction of the effect not stated beside the values
[1] = molecular target: Protein translocase subunit SecA (Escherichia coli (strain K12)) (UniProt P10408); experiment: Assay to Identify E. coli SecA ATPase Inhibitors; assay type: functional; settings: 30 µM
Chain of Protein translocase subunit SecA (Escherichia coli (strain K12)) (P10408 whole entry): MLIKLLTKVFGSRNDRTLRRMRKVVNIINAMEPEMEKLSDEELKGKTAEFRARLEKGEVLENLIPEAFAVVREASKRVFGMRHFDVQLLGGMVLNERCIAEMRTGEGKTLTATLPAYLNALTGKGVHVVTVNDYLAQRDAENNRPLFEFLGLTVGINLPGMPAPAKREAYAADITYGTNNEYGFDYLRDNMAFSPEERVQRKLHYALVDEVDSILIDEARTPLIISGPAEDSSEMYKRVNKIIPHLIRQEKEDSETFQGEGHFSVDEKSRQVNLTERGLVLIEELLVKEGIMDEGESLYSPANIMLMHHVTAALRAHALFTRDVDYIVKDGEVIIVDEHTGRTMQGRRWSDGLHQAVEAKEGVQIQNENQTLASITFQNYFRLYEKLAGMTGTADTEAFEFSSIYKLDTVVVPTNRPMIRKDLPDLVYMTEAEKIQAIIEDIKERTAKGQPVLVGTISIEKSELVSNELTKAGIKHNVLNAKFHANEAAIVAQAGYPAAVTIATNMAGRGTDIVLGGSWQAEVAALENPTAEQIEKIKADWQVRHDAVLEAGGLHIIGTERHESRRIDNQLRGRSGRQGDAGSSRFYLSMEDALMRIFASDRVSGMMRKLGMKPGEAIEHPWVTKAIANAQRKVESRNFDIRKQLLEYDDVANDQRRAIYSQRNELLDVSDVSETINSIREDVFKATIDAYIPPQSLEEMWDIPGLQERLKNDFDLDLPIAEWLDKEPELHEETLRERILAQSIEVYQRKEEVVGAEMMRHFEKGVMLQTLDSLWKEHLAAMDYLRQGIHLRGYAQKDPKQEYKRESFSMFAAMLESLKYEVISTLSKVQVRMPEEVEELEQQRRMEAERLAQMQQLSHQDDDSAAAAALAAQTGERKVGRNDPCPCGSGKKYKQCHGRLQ

[2] = molecular target: T1, Ubiquitin-activating enzyme e1, putative (Leishmania donovani (strain BPK282A1)) (UniProt E9BSI1); experiment: Leishmania donovani Ubiquitin Activating Enzyme (LdE1); assay type: functional; settings: 30 µM
T1 sequence (whole entry): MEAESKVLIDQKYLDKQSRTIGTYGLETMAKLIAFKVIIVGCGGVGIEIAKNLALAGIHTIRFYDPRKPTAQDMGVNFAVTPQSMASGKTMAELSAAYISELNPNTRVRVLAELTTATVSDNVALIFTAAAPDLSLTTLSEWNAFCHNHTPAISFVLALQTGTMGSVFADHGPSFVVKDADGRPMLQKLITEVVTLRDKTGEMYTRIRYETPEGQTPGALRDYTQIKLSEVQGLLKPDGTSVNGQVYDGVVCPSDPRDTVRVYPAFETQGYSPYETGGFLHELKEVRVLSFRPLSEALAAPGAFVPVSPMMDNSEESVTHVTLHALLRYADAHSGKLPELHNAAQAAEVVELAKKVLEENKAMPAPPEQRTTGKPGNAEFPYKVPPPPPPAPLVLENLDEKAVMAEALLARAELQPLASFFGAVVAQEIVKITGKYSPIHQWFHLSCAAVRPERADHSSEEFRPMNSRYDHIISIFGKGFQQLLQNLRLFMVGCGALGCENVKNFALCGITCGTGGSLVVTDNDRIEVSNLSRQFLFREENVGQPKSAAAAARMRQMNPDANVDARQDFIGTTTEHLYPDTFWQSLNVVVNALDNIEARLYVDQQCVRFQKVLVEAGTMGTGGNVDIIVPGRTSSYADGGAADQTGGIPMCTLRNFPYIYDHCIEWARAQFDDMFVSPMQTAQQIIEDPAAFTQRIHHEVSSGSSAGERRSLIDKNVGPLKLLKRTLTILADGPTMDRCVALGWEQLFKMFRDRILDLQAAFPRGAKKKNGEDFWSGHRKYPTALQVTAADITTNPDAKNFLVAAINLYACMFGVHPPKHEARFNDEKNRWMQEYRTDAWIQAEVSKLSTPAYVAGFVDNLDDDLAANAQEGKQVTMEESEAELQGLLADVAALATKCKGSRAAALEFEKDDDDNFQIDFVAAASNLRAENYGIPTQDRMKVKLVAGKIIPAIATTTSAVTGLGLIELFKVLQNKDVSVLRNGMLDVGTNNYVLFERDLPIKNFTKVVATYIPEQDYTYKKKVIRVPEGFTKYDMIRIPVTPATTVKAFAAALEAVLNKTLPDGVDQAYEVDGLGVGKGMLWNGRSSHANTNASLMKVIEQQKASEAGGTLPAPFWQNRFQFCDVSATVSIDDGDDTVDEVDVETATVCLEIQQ

[3] = molecular target: AMP-activated protein kinase, AMPK (Homo sapiens) (UniProt P54646+O43741+P54619+Q9UGJ0+Q9Y478+Q13131+Q9UGI9); experiment: AMP-dependent Kinase enzyme assay. An in vitro enzyme assay that detects ADP turnover that is directly proportional to AMPK activity. This uses naive AMPK that is activated during the assay with MK-8722; assay type: functional; settings: 30 µM
[4] = molecular target: Sialic acid-binding Ig-like lectin 9 (Homo sapiens) (UniProt Q9Y336); experiment: Hs-Siglec9 ALPHAscreen SOP 20170721; settings: 10 µM
Chain of Sialic acid-binding Ig-like lectin 9 (Homo sapiens) (Q9Y336 whole entry): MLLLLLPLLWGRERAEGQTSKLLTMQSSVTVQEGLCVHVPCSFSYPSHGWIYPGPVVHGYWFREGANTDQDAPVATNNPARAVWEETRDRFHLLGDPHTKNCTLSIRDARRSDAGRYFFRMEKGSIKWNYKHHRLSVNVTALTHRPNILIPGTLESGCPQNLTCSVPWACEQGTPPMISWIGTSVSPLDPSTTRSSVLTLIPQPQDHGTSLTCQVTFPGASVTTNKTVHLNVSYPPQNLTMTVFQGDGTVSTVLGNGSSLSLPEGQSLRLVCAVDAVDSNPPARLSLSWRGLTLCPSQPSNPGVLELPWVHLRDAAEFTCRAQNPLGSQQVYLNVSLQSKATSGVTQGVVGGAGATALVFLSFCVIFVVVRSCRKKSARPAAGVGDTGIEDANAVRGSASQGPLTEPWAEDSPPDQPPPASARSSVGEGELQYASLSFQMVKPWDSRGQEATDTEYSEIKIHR

Trypanosoma cruzi = experiment: Trypanosoma cruzi phosphomannomutase and mannose-1-phosphate guanylyltransferase assay; assay type: functional; settings: 10 µM
[5] = molecular target: T2, Arginase-2, mitochondrial (Homo sapiens) (UniProt P78540); experiment: in vitro enzyme assay to detect the production of urea directly proportional to the activity of Arginase II; assay type: functional; settings: 33.3 µM; further: in the data most compounds retested in dose-response had high values
T2 sequence (whole entry): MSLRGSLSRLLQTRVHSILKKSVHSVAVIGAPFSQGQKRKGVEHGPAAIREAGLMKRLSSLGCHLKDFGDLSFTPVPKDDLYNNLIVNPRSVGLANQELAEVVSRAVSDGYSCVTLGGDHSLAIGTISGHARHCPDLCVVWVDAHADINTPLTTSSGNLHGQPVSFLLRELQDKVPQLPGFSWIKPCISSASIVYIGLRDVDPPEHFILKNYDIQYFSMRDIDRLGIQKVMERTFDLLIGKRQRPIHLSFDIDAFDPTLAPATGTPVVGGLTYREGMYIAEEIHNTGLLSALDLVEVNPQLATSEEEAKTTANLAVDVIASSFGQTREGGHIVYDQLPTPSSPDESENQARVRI

[6] = molecular target: T3, Proteasome subunit beta (Trypanosoma cruzi) (UniProt O96673); experiment: Trypanosoma cruzi proteasome chymotrypsin-like activity (TcProtChymo) assay.; further: in the data most compounds retested in dose-response had high values; assay type: functional; settings: 9.37 µM
T3 sequence (whole entry): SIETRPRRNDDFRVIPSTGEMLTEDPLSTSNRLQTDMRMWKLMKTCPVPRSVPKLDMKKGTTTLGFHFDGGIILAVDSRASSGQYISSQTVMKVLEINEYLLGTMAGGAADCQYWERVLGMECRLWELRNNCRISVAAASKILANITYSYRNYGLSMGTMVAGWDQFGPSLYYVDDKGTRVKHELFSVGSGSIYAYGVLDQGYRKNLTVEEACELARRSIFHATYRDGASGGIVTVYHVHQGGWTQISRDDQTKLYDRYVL

Homo sapiens = species: Homo sapiens; experiment: To identify inhibition of the IFN signalling (Jak-Stat) pathway via expression of an eGFP reporter gene under the control of an IFN-stimulated response element (ISRE) containing MxA promoter.; assay type: functional; settings: 30 µM
[7] = molecular target: T4, Tyrosyl-tRNA synthetase, putative (Trypanosoma cruzi (strain CL Brener)) (UniProt Q4DSP6); experiment: Trypanosoma cruzi tyrosyl tRNA synthetase (TcYRS) _High Tyrosine SOP; assay type: functional; settings: 30 µM; further: in the data most compounds retested in dose-response had high values
T4 sequence (whole entry): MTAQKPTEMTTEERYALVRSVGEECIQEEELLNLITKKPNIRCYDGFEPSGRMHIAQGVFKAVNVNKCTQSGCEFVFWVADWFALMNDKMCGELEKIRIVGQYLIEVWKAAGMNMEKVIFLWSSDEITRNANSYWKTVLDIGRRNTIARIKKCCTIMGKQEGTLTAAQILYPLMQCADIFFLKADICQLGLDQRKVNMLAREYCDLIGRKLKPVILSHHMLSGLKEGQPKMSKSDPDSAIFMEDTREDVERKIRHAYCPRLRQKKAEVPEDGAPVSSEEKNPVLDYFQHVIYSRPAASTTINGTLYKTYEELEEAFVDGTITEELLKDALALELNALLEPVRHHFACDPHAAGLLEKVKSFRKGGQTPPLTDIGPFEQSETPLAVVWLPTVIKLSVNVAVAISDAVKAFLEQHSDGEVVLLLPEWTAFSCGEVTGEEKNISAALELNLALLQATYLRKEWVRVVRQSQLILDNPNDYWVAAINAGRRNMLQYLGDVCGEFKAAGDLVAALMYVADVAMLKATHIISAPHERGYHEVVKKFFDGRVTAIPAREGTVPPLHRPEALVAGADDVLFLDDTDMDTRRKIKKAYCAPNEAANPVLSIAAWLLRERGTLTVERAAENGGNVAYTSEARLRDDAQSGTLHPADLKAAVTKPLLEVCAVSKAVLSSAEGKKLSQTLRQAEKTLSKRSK

[8] = molecular target: T4, Tyrosyl-tRNA synthetase, putative (Trypanosoma cruzi (strain CL Brener)); experiment: Trypanosoma cruzi tyrosyl tRNA synthetase (TcYRS) SOP; assay type: functional; settings: 30 µM
[9] = molecular target: Chromo domain-containing protein 1 (Saccharomyces cerevisiae (strain ATCC 204508 / S288c) (Baker's yeast)) (UniProt P32657); experiment: ScCHD-1 Enzyme Inhibition Assay; assay type: functional; settings: 30 µM; further: in the data most compounds retested in dose-response had high values
Chain of Chromo domain-containing protein 1 (Saccharomyces cerevisiae (strain ATCC 204508 / S288c) (Baker's yeast)) (P32657 whole entry, the tested form may be a part): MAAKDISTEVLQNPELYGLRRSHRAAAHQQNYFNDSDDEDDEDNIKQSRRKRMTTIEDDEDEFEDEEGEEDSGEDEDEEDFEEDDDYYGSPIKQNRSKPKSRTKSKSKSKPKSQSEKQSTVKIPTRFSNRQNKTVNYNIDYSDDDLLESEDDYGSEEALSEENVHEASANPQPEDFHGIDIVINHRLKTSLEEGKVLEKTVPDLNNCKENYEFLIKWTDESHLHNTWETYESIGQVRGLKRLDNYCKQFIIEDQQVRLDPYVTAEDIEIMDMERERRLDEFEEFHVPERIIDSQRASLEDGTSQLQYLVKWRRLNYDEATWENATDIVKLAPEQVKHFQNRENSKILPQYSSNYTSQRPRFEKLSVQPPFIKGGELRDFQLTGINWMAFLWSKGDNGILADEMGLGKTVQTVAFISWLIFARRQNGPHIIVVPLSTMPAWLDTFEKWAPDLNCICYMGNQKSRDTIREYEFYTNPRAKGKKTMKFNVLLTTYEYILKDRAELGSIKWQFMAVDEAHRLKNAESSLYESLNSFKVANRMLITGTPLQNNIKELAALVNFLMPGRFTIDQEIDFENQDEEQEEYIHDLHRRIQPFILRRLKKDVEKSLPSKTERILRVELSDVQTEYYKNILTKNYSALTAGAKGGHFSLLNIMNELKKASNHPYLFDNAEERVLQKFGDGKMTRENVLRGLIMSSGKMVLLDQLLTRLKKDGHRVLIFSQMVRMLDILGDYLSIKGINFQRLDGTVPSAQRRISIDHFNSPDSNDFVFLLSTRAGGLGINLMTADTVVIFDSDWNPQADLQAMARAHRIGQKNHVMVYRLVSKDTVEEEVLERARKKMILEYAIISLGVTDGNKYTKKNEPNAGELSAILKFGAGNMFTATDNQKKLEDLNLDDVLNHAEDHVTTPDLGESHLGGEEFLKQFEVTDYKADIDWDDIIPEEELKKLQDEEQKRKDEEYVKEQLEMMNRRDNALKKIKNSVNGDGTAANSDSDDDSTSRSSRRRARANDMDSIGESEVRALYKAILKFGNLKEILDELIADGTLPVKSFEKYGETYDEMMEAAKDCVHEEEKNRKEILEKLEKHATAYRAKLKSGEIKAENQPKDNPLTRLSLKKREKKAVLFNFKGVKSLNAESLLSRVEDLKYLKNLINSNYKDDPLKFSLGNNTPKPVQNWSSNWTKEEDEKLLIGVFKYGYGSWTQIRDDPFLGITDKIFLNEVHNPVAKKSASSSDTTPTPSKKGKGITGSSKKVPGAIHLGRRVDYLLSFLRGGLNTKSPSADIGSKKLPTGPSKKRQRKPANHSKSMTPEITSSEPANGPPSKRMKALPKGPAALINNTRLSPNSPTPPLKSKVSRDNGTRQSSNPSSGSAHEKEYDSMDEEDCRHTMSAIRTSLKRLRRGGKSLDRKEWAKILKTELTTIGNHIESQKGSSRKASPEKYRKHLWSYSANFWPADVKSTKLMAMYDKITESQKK

| Compound | Percent Effect [1] [%] | Percent Effect [2] [%] | Percent Effect [3] [%] | Percent Effect [4] [%] | Percent Effect (Trypanosoma cruzi) [%] | Percent Effect [5] [%] | Percent Effect [6] [%] | Percent Effect (Homo sapiens) [%] | Percent Effect [7] [%] | Percent Effect [8] [%] | Percent Effect [9] [%] |
| --- | --- | --- | --- | --- | --- | --- | --- | --- | --- | --- | --- |
| Cc1n[nH]c(C)c1C1CCCN1C(=O)NCCSC(C)(C)C (stereo unspecified) | -2.09 | 0 | 3.06 | -3.83 | -1.37 | -0.909 | 0.887 | 4.14 | 3.23 | -2.5 | -1.95 |
| O=C(NCCN1CCc2ccccc2C1)c1scnc1Cl | -2.6 | 13.2 | -2.29 | -8.63 | 6.26 | -3.24 | 18 | 6.79 | -6.4 | 23.5 | -6.08 |
| CCc1cnc(N)nc1NCCN1CCCCC1 | -4.23 | 13 | 1.45 | 11.9 | 6.59 | 2.76 | 7.16 | 4.63 | 7.53 | 16.1 | -7.73 |
| O=C(O)C(c1ccc2c(c1)OCO2)N1CCC(C(=O)N2CCCC2)CC1 (stereo unspecified) | -6.55 | 0 | -3.95 | 1.83 | -5.36 | -1.56 | 4.18 | 2.87 | 4.92 | 3.7 | -5.45 |
| COc1ccc(CCN2CCCC(Cn3nc(C)nc3C)C2)cc1 (stereo unspecified) | -1.76 | -11.4 | -0.842 | 1.01 | 2.77 | -2.8 | 8.58 | -4.76 | 8.33 | 10.1 | -19.5 |
| CCc1nc(C2CCCN2Cc2nc3ccccc3o2)no1 (stereo unspecified) | -0.183 | 2.6 | 6.37 | 9.09 | 1.67 | 2.74 | 2.67 | -1.25 | -2.86 | 0 | 2.53 |
| O=C(NCN1CCc2ccccc2C1)c1cnccn1 | -0.536 | 2.7 | -2.81 | -3.19 | -7.33 | 2.73 | 10.4 | 0.709 | 1.07 | 6.17 | -6.84 |
| CC(CNC(=O)N1CCN(CC(F)F)CC1)Cc1cccs1 (stereo unspecified) | -7.32 | 2.7 | 3.08 | 1.71 | -1.17 | 2.08 | 6.34 | -5.03 | 8.91 | 1.22 | -2.29 |
| CS(=O)(=O)N1CCC(Oc2cnccn2)CC1 | -2.51 | 10.4 | -2.43 | 6.29 | 2.46 | 1.94 | 14.1 | 7.55 | 4.23 | 11.5 | -8.42 |
| Cc1cnc2n1CCN(C)C21CCN(C(=O)CC(C)C)CC1 | -2.76 | 8 | 2.31 | 1.76 | -5.21 | -26.3 | 8.38 | -3.36 | -1.04 | 15 | -7.37 |
| CS(=O)(=O)c1ccccc1C(=O)NCC1Cc2ccccc2O1 (stereo unspecified) | -1.96 | 11 | -2.95 | 0.634 | -4.31 | 0.455 | 19 | 20.8 | 4.3 | 7.5 | -5.76 |
| COc1cc(CN(C)C(=O)Nc2cc(C)on2)ccc1SC | -9.88 | 5.41 | -3.24 | 0.0571 | -2.73 | -24.2 | 21.6 | 6.33 | 9.9 | 1.22 | -2.37 |
| O=C(C1=CCCC1)N1CCC[C@]2(C[C@@H](OCc3ccncc3)CO2)C1 | 1.57 | 10.7 | 4.23 | 8.61 | -1.93 | -19.2 | 7.69 | -6.85 | 5.21 | 22.5 | -9.61 |
| Cc1nnc2n1CCN(CCOc1ccccc1)C2 | -2.71 | -1.27 | 9.45 | -0.787 | -0.308 | 3.66 | 3.43 | 0.176 | 2.08 | 0 | -7.58 |
| Cn1ccc(NC(=O)Cc2cccc(F)c2)n1 | -2.82 | 5.41 | 2.46 | -6.52 | 3.71 | -3.33 | 12.3 | 15 | 12.9 | 13.4 | 113 |
| O=C(NCC1CC1)C1CSCN1S(=O)(=O)c1cccc(F)c1 (stereo unspecified) | -1.87 | 8.22 | -0.192 | -1.84 | 2.94 | -0.455 | 25 | -0.563 | 4.3 | 12.5 | -3.76 |
